Out of some 2,300 compounds screened, about 790 (34%) were called active. This is one part of the list. Entries with a potency or affinity are not part of this list. Unmarked numbers belong to inactive results. How the calls were made is not given here.
assay: THP-1 cell cytotoxicity, dose response, cytotoxicity control for non-replicating M. tuberculosis project (AID 489025); details: THP-1 cell viability; series mostly up to 40 µM; viability: at the top concentration

| SMILES | viability [%] |
| --- | --- |
| COc1cccc(/C=N/N2C(=O)CSC2=S)c1O | 112 |
| CCCC(C)C(=O)Nc1ccc(Cl)cn1 (configuration not stated) | 114 |
| O=[N+]([O-])c1ccc(N2CCCCCC2)c2nonc12 | 112 |
| CC1CCCN(CCC(=O)c2ccc(Br)cc2)C1 (configuration not stated) | 98.7 |
| C/C(=N\Nc1cccc2cccnc12)c1ccccn1 | 79.8 |
| CC(OC(=O)c1ccc2c(=O)n3c(nc2c1)CCCCC3)C(=O)Nc1ccc(Cl)cn1 (configuration not stated) | 80.8 |
| CCOC(=O)c1cc(-c2csc(COc3ccccc3)n2)on1 | 95.9 |
| Cn1cccc1/C=N/NC(=O)c1ccco1 | 102 |
| COc1cc(Cl)cc(/C=N/NC(N)=O)c1O | 103 |
| O=C(N/N=C/c1cn[nH]c1-c1ccccc1)c1ccco1 | 96.9 |
| Cc1occc1C(=O)N/N=C/c1ccc[nH]1 | 82.8 |
| O=C(OCc1ccc([N+](=O)[O-])cc1)c1cc2ccccc2oc1=O | 96.3 |
| Cc1cccc(NC(=O)c2cc3ccccc3oc2=O)c1 | 87.6 |
| Cc1cc(C)n(-c2ccc(C(=O)OCC(=O)Nc3cc(Cl)ccc3[N+](=O)[O-])cc2)n1 | 104 |
| COc1ccccc1/C=C/C=N/NC(=O)c1ccncc1 | 75.8 |
| COc1ccc(OC(=O)C2CC(=O)N(c3ccc(C)cc3)C2)cc1 (configuration not stated) | 108 |
| O=C(COC(=O)c1cccs1)NCCC1=CCCCC1 | 96.1 |
| CCCCN(C)C(=O)c1cc2cc3ccc(OC)cc3nc2s1 | 85.8 |
| CN(CC(=O)Nc1ccc(C#N)cc1)Cc1ccc(Cl)c(Cl)c1 | 102 |
| Cc1ccnc(NC(=O)COc2ccc3c(c2)CCC3)c1 | 107 |
| Cc1cccnc1NC(=O)COc1ccc2oc3c(c2c1)CCCC3 | 79.2 |
| O=C(O)COc1ccc2occ(C(=O)c3ccccc3)c2c1 | 118 |
| CC(/C=C/c1ccco1)=N/NC(=O)c1ccc(C)nc1 | 94.9 |
| CC(=O)N1N=C(c2ccccc2)OC1c1ccc([N+](=O)[O-])s1 (configuration not stated) | 99.8 |
| Cc1onc(-c2ccccc2)c1C(=O)Nc1nnc(COc2ccc(Cl)cc2)s1 | 102 |

| SMILES | viability [%] |
| --- | --- |
| O=C(N/N=C/c1ccc([N+](=O)[O-])s1)c1ccncc1 | 102 |
| O=C(N/N=C\c1ccco1)c1cncc(Br)c1 | 108 |
| CNC(=S)N1CCN(c2c(F)cc3c(=O)c(C(=O)O)cn(C4CC4)c3c2OC)CC1C (configuration not stated) | 110 |
| O=C(Oc1ccc(F)cc1)c1ccc2c(=O)n3c(nc2c1)CCC3 | 106 |
| CCN(CC)C(=O)c1sc2nc(-c3ccccc3)ccc2c1N | 72.4 |
| O=C(Nc1ccc(Br)cc1)c1cc([N+](=O)[O-])cc([N+](=O)[O-])c1 | 92 |
| Cc1ccc(C(=O)CCNc2ccc(F)c(Cl)c2)o1 | 116 |
| CCCCSc1nnc(-c2ccc(C)cc2)o1 | 108 |
| CC1=NN(c2ccc(C(=O)O)cc2)C(=O)/C1=C\c1ccc(OC(=O)c2cccs2)cc1 | 112 |
| CCC(=O)N/N=C/c1ccc(-c2ccc(Cl)cc2)o1 | 103 |
| Cc1ccc(C(=O)N/N=C\c2ccc[nH]2)cn1 | 97.8 |
| Cc1ccc(/C=N/NC(=O)c2ccncc2)s1 | 114 |
| COc1ccc(C(=O)COC(=O)c2ccc([N+](=O)[O-])s2)cc1OC | 98.1 |
| O=C(N/N=C/c1ccc(Br)s1)c1ccncc1 | 112 |
| O=C(N/N=C/c1cccs1)c1cncc(Br)c1 | 101 |
| Cc1ccc(NC(=O)CC2SC3=NCCCN3C2=O)c(C)c1 (configuration not stated) | 86.8 |
| CCC1CCC(c2nnc(-c3ccc([N+](=O)[O-])cc3)o2)CC1 (configuration not stated) | 110 |
| Nc1ccc(Br)c2cccnc12 | 110 |
| CCC(C)n1c(=S)[nH]c2ccccc2c1=O (configuration not stated) | 90.4 |
| O=C(N/N=C/c1ccc(Br)s1)c1cccnc1 | 112 |
| CC(C)(C)OC(=O)N/N=C\c1ccc([N+](=O)[O-])s1 | 113 |
| COc1cc(/C=C2/C(=O)NN(c3cccc(F)c3)C2=O)ccc1OC(=O)c1ccco1 | 111 |
| CCOc1ccc(Nc2ccc([N+](=O)[O-])c3nonc23)cc1 | 83.1 |
| CS/C(Nc1cc(Cl)ccc1Cl)=C(/C#N)C(=O)c1ccco1 | 72.6 |
| Cc1ccc(NC(=O)C(=O)NNC(=O)c2ccccc2C)cc1Cl | 86.4 |

| SMILES | viability [%] |
| --- | --- |
| CCOC(=O)N1CCN(c2cc(C)c([N+](=O)[O-])cc2F)CC1 | 92.8 |
| Cc1ccc(CN2CC(C(=O)OCc3ccccc3Cl)CC2=O)cc1 (configuration not stated) | 121 |
| Cc1cccc(C)c1NC(=O)c1sc(N)nc1-c1ccccc1 | 100 |
| Cc1ccc(NC(=O)c2noc(C(C)C)c2[N+](=O)[O-])cc1 | 99.2 |
| Cc1ccc2cc(/C=N/NC(=O)[C@H](C)NC(=O)OC(C)(C)C)c(Cl)nc2c1 | 84.4 |
| O=C(N/N=C/c1cccc(F)c1)c1c(O)c2ccccc2[nH]c1=O | 80.8 |
| CC(=O)Oc1ccc(/C=C2\N=C(C3CCCCC3)OC2=O)cc1 | 106 |
| COc1cc(N=c2ssnc2Cl)cc(OC)c1OC | 85.6 |
| CCn1ccc(C(=O)Nc2cccc(Cl)c2)n1 | 99.6 |
| O=C(CCSc1nnc(-c2ccncc2)o1)Nc1cccc(Cl)c1 | 82.2 |
| CCN1CCN(Cc2cc(C(C)(C)C)c(O)c(C(C)(C)C)c2)CC1 | 107 |
| CC(=O)Nc1cccc(-c2nc3ccccc3c(=O)o2)c1 | 93 |
| CCCCOC(=O)Cn1c(-c2ccccc2)nc2ccccc2c1=O | 107 |
| O=C(Nc1ccccn1)c1ccc(C(=O)c2ccccc2)cc1 | 86.9 |
| CCCOC(=O)c1ccc(NC(=O)c2ccc(Br)o2)cc1 | 70.8 |
| O=C(Nc1cccnc1)c1ccc(-c2ccc(Cl)cc2)o1 | 78 |
| CC(C)(C)c1ccc(OCCC(=O)OCC(=O)NC2CC2)cc1 | 97.6 |
| O=C(NC1CCOc2ccccc21)c1ccc(Cl)nc1 (configuration not stated) | 104 |
| Cc1ccccc1-n1nnc2c(=O)oc3ccccc3c21 | 117 |
| NC(=O)C1CCN(C2CC(=O)NC2=O)CC1 (configuration not stated) | 125 |
| O=C(c1cc2ccccc2o1)c1nc2c(n1O)CCCCC2 | 101 |
| O=C(Nc1ncc(Cc2ccccc2)s1)C1=NCCN1 | 101 |
| CCOC(=O)Cc1cc(=O)n2[nH]cc(-c3ccc(Cl)cc3)c2n1 | 87.2 |
| CCOC(=O)Cc1ccc(NCc2ccc(Cl)cc2)cc1 | 82.2 |
| CCOC(=O)C1(O)CC(C)=NN1C(=O)c1cccc(Br)c1 (configuration not stated) | 88.5 |

| SMILES | viability [%] |
| --- | --- |
| CCOC(=O)c1c(C)nc2c3ccccc3ccn12 | 113 |
| O=C1CC(N2CCN(c3ccccc3)CC2)C(=O)N1CCc1ccccc1 (configuration not stated) | 97.6 |
| CCOc1ccc(NC(=O)COC(=O)C2(C)CC2(Cl)Cl)c([N+](=O)[O-])c1 (configuration not stated) | 94.1 |
| Cc1ccc(Sc2ncccc2N)cc1 | 104 |
| O=C(NCCCN1CCOCC1)c1ccc(CSc2ccc(Cl)cc2)cc1 | 71.3 |
| Cc1ccc2oc(=O)c3cc(C(=O)NCCCN4CCCCCC4)sc3c2c1 | 80.9 |
| CC(=O)N1CCC(=NNC(=O)c2cccs2)CC1 | 112 |
| Cc1cccc(CSc2nnc(-c3ccco3)o2)c1 | 94.8 |
| C#CCSc1nnc(-c2ccc([N+](=O)[O-])cc2)o1 | 92.9 |
| C#CCSc1nnc(-c2ccc(O)cc2)o1 | 112 |
| CCOc1ccc(CC(=O)N2N=C(C)CC2(O)C(F)(F)F)cc1 (configuration not stated) | 103 |
| O=C(CNC1CCCC1)Nc1ccc(N2CCCCCC2)cc1 | 91.9 |
| COc1cc(N=c2ssnc2Cl)cc(OC)c1 | 117 |
| N#Cc1ccc(N=c2ssnc2Cl)cc1 | 112 |
| CC(=O)Nc1ccc(NC(=O)[C@@H]2CCCC[C@@H]2C(=O)O)cc1 | 85.2 |
| CC(C)N=C1SC(CC(=O)Nc2ccccc2)C(=O)N1C(C)C (configuration not stated) | 85.1 |
| CC(C)(C)c1ccc(C(=O)N2CCCC2)s1 | 90.3 |
| CC1(C)OC(c2ccccc2)=C/C(=C\C=N\NC(=O)c2ccncc2)O1 | 75.6 |
| Cc1ccc(NC(=O)CCSc2nnc(-c3ccco3)o2)cc1 | 104 |
| O=C1/C(=C/c2ccco2)CCC1C1CCCC1 (configuration not stated) | 98 |
| COc1ccc(CC(=O)Nc2nccs2)cc1OC | 105 |
| O=C(Oc1ccc(/C=N/O)cc1)c1ccccc1Cl | 115 |
| N/C(=N\OC(=O)c1cccc2ccccc12)c1cccnc1 | 121 |
| Cc1ccc(-c2nnc(Cc3ccc([N+](=O)[O-])cc3)o2)cc1 | 95.5 |
| N/N=C(/Cc1nc2ccccc2[nH]1)c1ccc([N+](=O)[O-])cc1 | 104 |

| SMILES | viability [%] |
| --- | --- |
| O=[N+]([O-])c1ccc2nc(SCc3cn4ccccc4n3)[nH]c2c1 | 123 |
| O=C(Nc1nc2ccccc2[nH]1)c1cccc([N+](=O)[O-])c1 | 106 |
| Cc1ccc2cc3c(nc2c1)OCC3 | 108 |
| Fc1ccc(N2CCN(Cc3nnc(-c4ccccc4)o3)CC2)cc1 | 105 |
| O=C1CCCCC1Sc1nnc(-c2ccc3c(c2)OCO3)o1 (configuration not stated) | 107 |
| O=C(COC(=O)c1ccccc1Cl)NCCC1=CCCCC1 | 93.1 |
| Cc1ccc2c(C)ccc(O)c2n1 | 123 |
| CN1C(=O)CC(N2CCC(c3nc4ccccc4s3)CC2)C1=O (configuration not stated) | 97.2 |
| FC(F)(F)c1ccc(NCCc2ccccc2)nc1 | 98 |
| CN(C)/C=C1/C(=O)N(c2ccc([N+](=O)[O-])cc2)N=C1c1ccccc1 | 101 |
| Cc1cc(C)n2nc(N)c(N=Nc3ccccc3)c2n1 | 95.3 |
| S=C1CN=C(c2ccccc2)c2cc(Cl)ccc2N1 | 90.6 |
| CC(C)c1ccc(N2C(=O)CC(Sc3ncn[nH]3)C2=O)cc1 (configuration not stated) | 98.1 |
| CCOC(=O)COn1c2c(c3c4no[n+]([O-])c4ccc31)CCCC2 | 123 |
| CN(C)CCNc1c2c(c(C#N)c3nc4ccccc4n13)CCCC2 | 99.4 |
| CC1=NN(c2ccccc2)C(=O)C1C(=O)c1ccccc1 (configuration not stated) | 76.9 |
| Oc1ccccc1CN1CCCC(N2CCN(c3cccc(C(F)(F)F)c3)CC2)C1 (configuration not stated) | 73.8 |
| N=C1/C(=C/c2ccc(OC(=O)c3ccco3)cc2)C(=O)N=C2SC=CN12 | 108 |
| CCc1ccc(C2=C/C(=C/c3cccnc3)C(=O)O2)cc1 | 126 |
| Cc1ccc(OCC(=O)OCc2c(C)noc2C)cc1C | 123 |
| CCOc1ccc(NC(=O)COc2ccc3c(c2)OCO3)cc1 | 103 |
| O=C(COC(=O)c1ccccc1Br)Nc1ccccc1F | 107 |
